Results as given in PubChem BioAssay (NCATS).
Records with an inconclusive call do not appear. Calls of active or inactive are those of the source. The call rests on the fitted dose curve; in most records, active means well fitted curve in the direction sought with a large enough effect; inconclusive means small, poorly fitted or top-dose-only effect, or another doubt; inactive means no such curve, though single readings can be large; an effect the other way counts as inactive or inconclusive.

Key:
[1] = target: Calcium and integrin-binding protein 1 (Homo sapiens) (UniProt Q99828); assay: Primary qHTS for Identification of Calcium Integrin Binding Protein 1 (CIB1) Competitor (AID 1508620); conditions: CIB1-GST / FITC-alphaIIb peptide fluorescence polarization; series mostly up to 57.7 µM;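 further: GST tagged CIB1 binding a fluorescein labelled alphaIIb integrin peptide tracer; top concentration of the series differs between compounds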
In short: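 CIB1-GST (1 uM final) and compound incubated 15 min at room temperature before adding FITC-alphaIIb peptide tracer (100 nM final). Competition for binding read by fluorescence polarization (ex 480, em 540) after another 15 min at room temperature.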

[2] = Primary qHTS for inhibitors of nuclear receptor binding SET domain protein 2 (NSD2) in an isogenic RCH-ACV NSD2 p.E1099K mutant (9B) (AID 1645876); conditions: RCH-ACV NSD2 E1099K (9B) viability, CellTiter-Glo, 72 h; series mostly up to 44.9 µM; further: nearly all actives have a fitted effect of over 70% in size
[3] = Primary qHTS for inhibitors of nuclear receptor binding SET domain protein 2 (NSD2) in an RCH-ACV wild type WT cells (2C) (AID 1645877); conditions: RCH-ACV (leukaemia line) NSD2 WT (2C) viability, CellTiter-Glo, 72 h; series mostly up to 44.9 µM; further: nearly all actives have a fitted effect of over 70% in size

Measured: Potency

Calcium and integrin-binding protein 1 (Homo sapiens), sequence (Q99828 whole entry, looked up): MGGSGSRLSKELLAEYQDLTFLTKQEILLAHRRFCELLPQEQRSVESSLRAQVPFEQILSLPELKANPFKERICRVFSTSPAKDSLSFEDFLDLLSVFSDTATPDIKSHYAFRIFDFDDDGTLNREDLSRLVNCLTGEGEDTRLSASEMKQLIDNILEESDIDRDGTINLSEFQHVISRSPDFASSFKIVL

C=C1C(O)CC2C(C(=O)O)=COC(O[C@@H]3O[C@H](COC(=O)c4ccc(O)cc4)[C@@H](O)[C@H](O)[C@H]3O)C12 (stereo partly specified)
inactive: all assays above

CCc1cc(CC[C@]2(C3CCCC3)CC(O)=C(Cc3nc4nc(C)cc(C)n4n3)C(=O)O2)cc(CC)n1
inactive: all assays above

CC[C@H]1OC(=O)[C@H](C)[C@@H](O[C@H]2C[C@@](C)(OC)[C@@H](O)[C@H](C)O2)C(C)[C@@H](O[C@@H]2O[C@H](C)C[C@H](N(C)C)[C@H]2O)[C@](C)(O)C[C@@H](C)CN(C)[C@H](C)[C@@H](O)[C@]1(C)O (stereo partly specified)
inactive: all assays above

C[C@@]12CC3(S(=O)(=O)O)OC(O1)[C@]1(COC(=O)c4ccccc4)[C@H]3C[C@]21O[C@@H]1O[C@H](CO)[C@@H](O)[C@H](O)[C@H]1O
inactive: all assays above

CCC(C)C(=O)O[C@H]1C[C@](C)(O)[C@]23OC(C)(C)[C@H](C[C@H](OC(=O)c4ccccc4)[C@]2(COC(C)=O)[C@H]1OC(=O)C(C)CC)[C@H]3OC(C)=O (stereo partly specified)
inactive: all assays above

COc1ccc(/C=C/C(=O)O[C@@H]2[C@@H](OC(C)=O)[C@@H](OC(C)=O)[C@H](O[C@H]3[C@@H]4C=CO[C@@H](O[C@@H]5O[C@H](CO)[C@@H](O)[C@H](O)[C@H]5O)[C@@H]4[C@@]4(CO)O[C@@H]34)O[C@H]2C)cc1
inactive: all assays above

COc1cncc(C#Cc2ccccn2)c1
inactive: all assays above
